# Rows were chosen to be rich in hits. Some 7.5% of all compounds tested hit in one or more screens of this group.
# ELG1 genotoxic: qHTS screen for small molecules that induce genotoxicity in human embryonic kidney (HEK293T) cells expressing luciferase-tagged ELG1. HEK293T ELG1-luciferase reporter, luminescence, 16 h. Potency, µM (series often up to 46 µM), usual class: activators. 1.3% of 330,000 active. AID 504466, 2011; note: nearly all actives have a fitted effect of over 60% in size
#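 HEK293T cells expressing luciferase-tagged ELG1 were treated with compound or DMSO for 16 hr at 37°C. Luciferase activity was then read after 30 min with ONE-Glo at room temperature; rising signal flags genetic stress.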
# SMN2 splice up: qHTS Assay for Enhancers of SMN2 Splice Variant Expression | Potency, µM (doses to about 46.1 µM), usual class: activators | HEK293 SMN2-luciferase splicing reporter, luminescence, 30-36 h | AID 1458, 2008 | 2.8% of 210,000 active; note: nearly all actives have a fitted effect of over 55% in size
#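 HEK293 cells carry an SMN2 minigene-luciferase reporter in which exon 7 inclusion puts luciferase in frame. Cells were seeded at 2000 cells/well, attached for 10-12 hours, then exposed to compounds for 30-36 hours at 37C before ONE-Glo luminescence.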
# FLuc counter: qHTS profiling assay for firefly luciferase inhibitor/activator using purifed enzyme and Km concentrations of substrates (counterscreen for miR-21 project); Potency, µM (series often up to 57.5 µM), hits mostly inhibitors; 6.9% of 360,000 active; purified FLuc, Km substrates, luminescence inhibition; note: nearly all actives have a fitted effect of over 55% in size
# Target sequence (P08659 whole entry, looked up): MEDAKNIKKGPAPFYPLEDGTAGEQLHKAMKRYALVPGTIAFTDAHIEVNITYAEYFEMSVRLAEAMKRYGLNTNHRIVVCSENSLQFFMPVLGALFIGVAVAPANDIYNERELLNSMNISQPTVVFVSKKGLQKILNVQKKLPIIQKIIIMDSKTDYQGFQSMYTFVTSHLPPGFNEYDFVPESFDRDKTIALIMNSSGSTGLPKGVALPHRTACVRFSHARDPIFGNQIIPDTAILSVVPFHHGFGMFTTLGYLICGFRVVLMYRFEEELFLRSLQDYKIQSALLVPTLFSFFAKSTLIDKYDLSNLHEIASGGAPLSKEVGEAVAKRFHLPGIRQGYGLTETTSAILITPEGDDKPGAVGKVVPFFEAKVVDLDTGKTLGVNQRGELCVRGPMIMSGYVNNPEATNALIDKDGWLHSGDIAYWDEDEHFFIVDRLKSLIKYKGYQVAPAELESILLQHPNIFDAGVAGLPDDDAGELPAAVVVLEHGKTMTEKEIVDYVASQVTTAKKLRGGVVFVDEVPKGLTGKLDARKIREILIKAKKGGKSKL
#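 Biochemical qHTS of compounds, final roughly 60 µM downward over six points, against 10 nM purified firefly luciferase using Km concentrations of substrates (10 uM D-luciferin, 10 uM ATP) in Tris acetate pH 7.5 buffer; luminescence output.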
# NPC1 prom act: qHTS Assay for NPC1 Promoter Activators; Huh7 NPC1 promoter luciferase reporter, 24 h; Potency, µM (top dose mostly 9.22 µM), most hits filed as activators; 2.4% of 320,000 active; note: nearly all actives have a fitted effect of over 60% in size
#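 Luciferase expression driven by the NPC1 promoter was measured in stably transfected Huh7 cells after a 24 h compound incubation, using a luciferase reagent and a luminescence read.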
# Rab9 prom act: qHTS Assay for Rab9 Promoter Activators; Huh7 Rab9 promoter-luciferase reporter, luminescence, 24 h; Potency, µM (titrated, usually from 9.22 µM), usual class: activators; 2.8% of 320,000 active; note: nearly all actives have a fitted effect of over 60% in size
#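 Using Huh7 cells stably transfected with Rab9 promoter–luciferase, compounds were incubated 24 h at 37 °C, 5% CO2; luciferase luminescence was read 10 min after reagent addition.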
# Hits are given with their value; i = inactive; ? = inconclusive; nt = not tested or not shown; [ ] = remark or other dose. Calls come from the whole dose curve; as a rule, active = well fitted curve in the direction sought with a large enough effect; inconclusive = small, poorly fitted or top-dose-only effect, or another doubt; inactive = no such curve, though single readings can be large; an effect the other way counts as inactive or inconclusive.
SMILES,ELG1 genotoxic,SMN2 splice up,FLuc counter,NPC1 prom act,Rab9 prom act
Cc1c(/C=N/Nc2ccc(F)cc2)c(O)n(C)c(=O)c1C#N,i,nt,24µM,i,i
O=C(Cn1ncc(N2CCCC2)c(Cl)c1=O)c1ccc(Cl)cc1,?,12.6µM,21.3µM,2.51µM,1.41µM
CCc1ccc(-n2nc(CO)c(C(=O)NC)n2)cc1,nt,?,15µM,nt,nt
O=C(N/N=C/c1ccc[nH]1)c1c[nH]c2ccccc12,i,nt,15.1µM,i,i
Cc1cc(Nc2ccccc2O)nc(C)n1,nt,nt,i,nt,nt
OC(COc1ccc(CNCCc2ccccc2F)cc1)CN1CCCCC1 (stereo unspecified),i,nt,i,i,i
NC(=O)c1ccccc1NC(=O)Nc1cccc(Cl)c1Cl,i,i,i,i,i
Cc1ccc2c(c1)C1CN(C)CCC1N2C(=O)COc1ccc(N(C)C(=O)C(C)(C)C)cc1 (stereo unspecified),i,i,i,i,i
C/C(=N\NC(=O)COc1ccc(C(C)(C)C)cc1)c1ccccc1,i,i,10.7µM,i,i
COc1ccc(-c2cnnc(N/N=C/c3ccc(OC)c(OC)c3)n2)cc1,i,nt,2.69µM,i,i
CCOc1ccc(C(=O)N(Cc2ccc(C(C)C)cc2)Cc2ccco2)cc1,nt,i,i,nt,nt
CCOc1ccc(-c2nnc(SCC(=O)N3CCN(c4ccccc4)CC3)o2)cc1,i,i,i,i,i
CC(C)c1nc2sc(C(=O)O)c(N)c2c2c1CCCC2,i,nt,i,i,i
O=C(O)c1cccc(-c2ccc3c(c2)OCO3)c1,i,nt,?,i,i
Brc1ccc2[nH]c3c(c2c1)CCC3,i,nt,i,i,i
CSc1cccc(NC(=O)/C=C/c2ccccc2)c1,i,?,4.78µM,3.16µM,2.24µM
CCC(=O)OCC(=O)c1cc(C)n(-c2ccc(Br)cc2)c1C,i,i,4.3µM,i,i
CCOc1cc(/C=C2/C(=O)ON=C2C)cc(Br)c1O,i,nt,21µM,i,i
N#CCCCSc1nnnn1-c1cc(C(F)(F)F)cc(C(F)(F)F)c1,nt,i,nt,nt,nt
O=C(O)CN(CCN(CC(=O)O)CC(=O)O)CC(=O)O.[Cu],nt,i[9.22 µM],nt,nt,nt
Cc1ccc(-n2ncc3c(=O)n(CC(N)=O)cnc32)cc1C,i,nt,i,i,i
Oc1[nH]c2ccccc2c1N=Nc1ccccc1,?,nt,6.01µM,i,?
Brc1ccc(-c2ccc(C3Nc4cccc5cccc(c45)N3)o2)cc1,i,nt,i,i,i
COC(=O)Nc1nnc(/C=C/c2ccccc2)s1,?,20µM,5.4µM,i,i
O=C1NCCN/C1=C\C(=O)c1ccc(F)cc1,i,nt,?,i,?
SMILES,ELG1 genotoxic,SMN2 splice up,FLuc counter,NPC1 prom act,Rab9 prom act
Cc1c(C(=O)Nc2ccc(Oc3ccccc3)cc2)sc2nc3n(c(=O)c12)CCC3,i,i,?,i,i
Cc1ccnn1CCC(=O)O,i,nt,i,i,i
O=C(c1cccs1)N1CCOCC1,i,i,i,i,i
O=C(COc1ccccc1)NS(=O)(=O)c1ccc(Cl)cc1,i,nt,17µM,i,i
O=C(/C=C/c1ccc2c(c1)OCO2)Nc1nc2ccc(F)cc2s1,?,nt,?,1.8µM,1.4µM
COc1ccc(NCC(=O)N/N=C/C=C/c2ccccc2[N+](=O)[O-])cc1,i,i,i,i,i
Cc1ccc2nc(-c3c[nH]c4ccccc34)c(Nc3ccc(F)cc3)n2c1,nt,14µM,i,nt,nt
CC(=O)Nc1ccc(NC(=O)Nc2ccc(C)c(C)c2)cc1,?,i,i,i,i
O=[N+]([O-])c1cccc(S(=O)(=O)Nc2ccc(-c3ccc(N4CCOCC4)nn3)cc2)c1,i,nt,21µM,i,i
Nc1nonc1-c1noc(N2CCOCC2)n1,i,i,i,i,i
O=C(O)CSc1ncnc2c1sc1nc(-c3ccccc3)c3c(c12)CCC3,i,nt,11µM,i,i
FC(F)(F)C1=Nc2cccc3cccc(c23)N1,i,nt,?,i,i
CN1CCN(c2ccc(-c3ccnn3C(=O)Nc3cccc(C(F)(F)F)c3)cc2)CC1,?,12.6µM,21.3µM,3.55µM,i[1.84 µM]
O=C(COc1ccccc1)Nc1nnc(-c2ccc(F)cc2)o1,i,nt,i,i,i
O=C(OCC#CCSc1nnc(-c2ccc(Br)cc2)o1)c1cccs1,i,i,?,i,i
CCc1sc(C(=O)Nc2ncccc2C)cc1C,i,nt,?,i,i
O=C(N/N=C/c1ccco1)c1cc(-c2ccccc2)nc2ccccc12,i,nt,21µM,i,i
CCCCOCCCNC(=O)N[C@H](C(=O)OC)C(C)CC (stereo partly specified),i,nt,i,i,i
Cc1cccc(C)c1OCc1nc2ccccc2c(=O)n1/N=C/c1c[nH]c2ccccc12,i,nt,i,i,i
COc1cc(/C=C2\SC(=S)NC2=O)ccc1OS(=O)(=O)c1ccccc1,i,i,?,i,i
CN(C)CCNc1ncnc2c1cnn2-c1ccc(Cl)cc1,21µM,i,7.6µM,i,?
Cc1ccc(OCc2ccc(-c3ccccc3)cc2)c([N+](=O)[O-])n1,i,nt,?,i,i
Cc1ccc(CNC(=O)C(Cc2ccccc2)NS(=O)(=O)c2cccs2)cc1 (stereo unspecified),i,17.8µM,i,i,i
COc1cccc(-c2nc(C(=O)NCC3CCCO3)cc3c2[nH]c2ccccc23)c1 (stereo unspecified),i,nt,i,i,i
CSc1ccc(-c2nc(CSCC(=O)NC3CC3)c(C)o2)cc1,i,nt,?,i,i
SMILES,ELG1 genotoxic,SMN2 splice up,FLuc counter,NPC1 prom act,Rab9 prom act
O=C(CNC(=O)c1cccs1)OCc1c(F)cccc1Cl,?,nt,15.1µM,i,i
Cc1ccc(NC(=O)c2ccc(F)cc2)cc1S(=O)(=O)N1CCCCCC1,i,i,?,i,i
Oc1ccccc1/C=N/NC1=NCCCCC1,?,13µM,13µM,1.4µM,2.2µM
CSc1nccc(N/N=C/c2ccccc2)n1,?,nt,2.69µM,1.58µM,1.41µM
CCOc1ccc(/C=N/NC(=O)c2ccc(CSc3nc4ccccc4[nH]3)cc2)cc1,i,i,6.7µM,i,i
CC(C)(CCC(C)(C)c1ccccc1)c1ccccc1,nt,i[9.22 µM],nt,nt,nt
Cc1ccc2cc(CN(CCN(C)C)C(=O)Nc3ccc(Cl)cc3)c(=O)[nH]c2c1,i,nt,11µM,i,i
CCn1ccc(C(=O)Nc2ccc(N(C)C(C)=O)cc2)n1,?,i,?,i,?
CCCCC1C(=O)N(c2ccccc2)N(c2ccc(O)cc2)C1=O (stereo unspecified),i,i,?,i,i
CC(c1ccco1)N(C(=O)c1ccccc1NS(=O)(=O)c1ccc(Cl)cc1)c1ccccn1 (stereo unspecified),i,i,i,i,i
O=C(/C=C/c1ccc(Cl)cc1Cl)Nc1cccc(S(=O)(=O)NC2=NCCC2)c1,?,5.62µM,0.12µM,1µM,0.355µM
O=S(=O)(c1cccc(C(F)(F)F)c1)N1CCN(S(=O)(=O)c2ccc3c(c2)OCCO3)CC1,i,nt,nt,nt,nt

# Screening data deposited in PubChem by National Center for Advancing Translational Sciences (NCATS).
